What all share (details): mRNA level, 48 h; actives raise or lower the signal
Read-out in experiment [1]: ATP-citrate lyase (ACLY), ACLY (gene 47)
Description: LTEA_HepaRG_ACLY: Life Technologies and Expression Analysis (LTEA) Assay for ATP-citrate lyase (ACLY) using HepaRG (AID 2283466). Put shortly:
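ACLY mRNA quantified by qRT-PCR on Fluidigm arrays against three housekeeping genes, after 48 h chemical treatment of HepaRG cells (top concentration 100 uM, half-log steps, 0.5% DMSO vehicle). Up- or down-regulation fitted relative to DMSO.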

Read-out in experiment [2]: Peroxisomal acyl-coenzyme A oxidase 1 (ACOX1) gene, ACOX1 (gene 51)
Description: LTEA_HepaRG_ACOX1: Life Technologies and Expression Analysis (LTEA) Assay for Peroxisomal acyl-coenzyme A oxidase 1 (ACOX1) gene using HepaRG (AID 2283467). Put shortly: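 ACOX1 transcript levels were quantified by TaqMan qRT-PCR against three housekeeping genes after 48 h chemical exposure of differentiated human HepaRG cells. Exposure used eight half-log steps topping at 100 uM, 0.5% DMSO vehicle, in duplicate. Bidirectional curve fits were made relative to DMSO.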

Read-out in experiment [3]: Alkaline Phosphatase, Placental (ALPP) gene, ALPP (gene 250)
Description: LTEA_HepaRG_ALPP: Life Technologies and Expression Analysis (LTEA) Assay for Alkaline Phosphatase, Placental (ALPP) gene using HepaRG (AID 2283468). Summed up:
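Differentiated human HepaRG cells were plated and cultured 48 h, then exposed in duplicate for 48 h in serum-free induction medium to eight half-log concentrations from 100 uM in 0.5% DMSO. ALPP mRNA was measured by TaqMan qRT-PCR, normalized to ACTB, GAPDH, POLR2A.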

Read-out in experiment [4]: Bcl-2 (BAD) gene, BAD (gene 572)
Description: LTEA_HepaRG_BAD: Life Technologies and Expression Analysis (LTEA) Assay for Bcl-2 (BAD) gene using HepaRG (AID 2283469). Put shortly:
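Read-out: qRT-PCR of BAD mRNA, normalized to three housekeeping genes. Human HepaRG cultures got 48 h chemical exposure in 0.5% DMSO, duplicate eight-point half-log series topping at 100 uM. Gain or loss of signal fitted versus DMSO vehicle.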

Read-out in experiment [5]: Bcl-2 (BAX) gene, BAX (gene 581)
Description: LTEA_HepaRG_BAX: Life Technologies and Expression Analysis (LTEA) Assay for Bcl-2 (BAX) gene using HepaRG (AID 2283470). Summed up:
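qRT-PCR read-out of BAX mRNA, normalized to three housekeeping genes, after 48 h chemical exposure of human HepaRG cells in serum-free induction medium; eight-point half-log series, top 100 uM, 0.5% DMSO vehicle; bidirectional fit versus DMSO.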

Read-out in experiment [6]: adenosine kinase (ADK) gene, ADK (gene 132)
Description: LTEA_HepaRG_ADK: Life Technologies and Expression Analysis (LTEA) Assay for adenosine kinase (ADK) gene using HepaRG (AID 2283471). Summed up:
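Following 48 h exposure of HepaRG cells in 0.5% DMSO (top concentration 100 uM, duplicate wells), ADK mRNA induction or suppression was measured by qRT-PCR, normalised to ACTB/GAPDH/POLR2A, and fitted bidirectionally relative to vehicle.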

Read-out in experiment [7]: Alpha-fetoprotein (AFP) gene, AFP (gene 174)
Description: LTEA_HepaRG_AFP: Life Technologies and Expression Analysis (LTEA) Assay for Alpha-fetoprotein (AFP) gene using HepaRG (AID 2283472). Put shortly:
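qRT-PCR (Fluidigm TaqMan) readout of AFP transcript, normalized to three housekeeping genes, fitted bidirectionally against 0.5% DMSO baseline. HepaRG cells received chemicals for 48 h in serum-free induction medium, top concentration 100 uM, half-log steps.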

Read-out in experiment [8]: BCL2L11 (gene 10018)
Description: LTEA_HepaRG_BCL2L11: Life Technologies and Expression Analysis (LTEA) Assay for Bcl-2 (BCL2L11) gene using HepaRG (AID 2283473). Summed up: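 Differentiated human HepaRG cells in serum-free induction medium were exposed in duplicate for 48 h to eight concentrations (top 100 uM, half-log steps, 0.5% DMSO). BCL2L11 mRNA was quantified by TaqMan qRT-PCR, normalized to ACTB/GAPDH/POLR2A, bidirectional fit versus DMSO.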

Read-out in experiment [9]: Apolipoprotein A-V (APOA5) gene, APOA5 (gene 116519)
Description: LTEA_HepaRG_APOA5: Life Technologies and Expression Analysis (LTEA) Assay for Apolipoprotein A-V (APOA5) gene using HepaRG (AID 2283474). Summed up: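 Differentiated human HepaRG cells were exposed in duplicate for 48 h to eight half-log concentrations from 100 uM in 0.5% DMSO. APOA5 mRNA was quantified by TaqMan qRT-PCR, normalized to ACTB, GAPDH and POLR2A, and fitted bidirectionally against DMSO.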

Read-out in experiment [10]: Apoptosis regulator Bcl-2 (Homo sapiens) (UniProt P10415)
Description: LTEA_HepaRG_BCL2: Life Technologies and Expression Analysis (LTEA) Assay for Bcl-2 gene using HepaRG (AID 2283475). Put shortly:
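qRT-PCR read-out (Fluidigm TaqMan) of BCL2 transcript, normalised to three housekeeping genes, after 48 h chemical exposure of HepaRG cells; 8-point half-log series, top 100 uM, 0.5% DMSO vehicle. Gain or loss of signal fitted relative to DMSO baseline.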

Read-out in experiment [11]: Bcl-2 (BID) gene, BID (gene 637)
Description: LTEA_HepaRG_BID: Life Technologies and Expression Analysis (LTEA) Assay for Bcl-2 (BID) gene using HepaRG (AID 2283476). Summed up:
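HepaRG, 48 h exposure, 8-pt half-log series, top 100 uM, 0.5% DMSO vehicle, duplicates. Readout: BID mRNA by TaqMan qRT-PCR; housekeeping-normalized; bidirectional curve fit vs DMSO baseline.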

Read-out in experiment [12]: Caspase-3 (Homo sapiens) (UniProt P42574)
Description: LTEA_HepaRG_CASP3: Life Technologies and Expression Analysis (LTEA) Assay for cysteine-aspartic acid protease (CASP3) using HepaRG (AID 2283477). Summed up:
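Differentiated human HepaRG cells in serum-free induction medium were exposed 48 h to 8-point half-log concentrations from 100 uM (0.5% DMSO vehicle). CASP3 mRNA was measured by qRT-PCR, normalised to ACTB, GAPDH and POLR2A, with bidirectional fitting against DMSO.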

Read-out in experiment [13]: Cytochrome P450 (CYP24A1), CYP24A1 (gene 1591)
Description: LTEA_HepaRG_CYP24A1: Life Technologies and Expression Analysis (LTEA) Assay for Cytochrome P450 (CYP24A1) using HepaRG (AID 2283478). Summed up: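 Differentiated HepaRG cells, pre-cultured 48 h, were exposed in duplicate for 48 h in serum-free induction medium to 8 half-log concentrations (top 100 uM, 0.5% DMSO). CYP24A1 mRNA was quantified by TaqMan qRT-PCR, normalized to ACTB/GAPDH/POLR2A, fitted bidirectionally versus DMSO.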

Read-out in experiment [14]: Cytochrome P450 (CYP1A2), CYP1A2 (gene 1544)
Description: LTEA_HepaRG_CYP1A2: Life Technologies and Expression Analysis (LTEA) Assay for Cytochrome P450 (CYP1A2) using HepaRG (AID 2283479). Put shortly: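 Differentiated human HepaRG cells in serum-free induction medium were exposed in duplicate for 48 h to 8-point half-log concentrations up to 100 uM in 0.5% DMSO. CYP1A2 mRNA measured by qRT-PCR, normalized to ACTB, GAPDH, POLR2A; bidirectional fit vs DMSO.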

Read-out in experiment [15]: cysteine-aspartic acid protease (CASP8), CASP8 (gene 841)
Description: LTEA_HepaRG_CASP8: Life Technologies and Expression Analysis (LTEA) Assay for cysteine-aspartic acid protease (CASP8) using HepaRG (AID 2283480). Summed up:
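CASP8 transcript measured by TaqMan qRT-PCR with ACTB/GAPDH/POLR2A normalization, after 48 h chemical exposure of HepaRG cells in serum-free induction medium. Eight concentrations, top 100 uM, half-log steps, 0.5% DMSO vehicle; fits in both directions versus DMSO.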

Read-out in experiment [16]: Cytochrome P450 (CYP2B6), CYP2B6 (gene 1555)
Description: LTEA_HepaRG_CYP2B6: Life Technologies and Expression Analysis (LTEA) Assay for Cytochrome P450 (CYP2B6) using HepaRG (AID 2283481). Summed up:
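Differentiated HepaRG cells, serum-free induction medium, exposed 48 h in duplicate to 8-point half-log concentrations from 100 uM in 0.5% DMSO. CYP2B6 mRNA by qRT-PCR, normalized to ACTB, GAPDH, POLR2A; bidirectional fit versus DMSO.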

Read-out in experiment [17]: Cytochrome P450 2C19 (Homo sapiens) (UniProt P33261)
Description: LTEA_HepaRG_CYP2C19: Life Technologies and Expression Analysis (LTEA) Assay for CYP2C19 using HepaRG (AID 2283482). Put shortly:
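Differentiated human HepaRG cells were exposed for 48 h in serum-free induction medium to 8 concentrations (top 100 uM, half-log steps, 0.5% DMSO). CYP2C19 mRNA was measured by qRT-PCR, normalized to ACTB/GAPDH/POLR2A, and fitted bidirectionally against DMSO.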

Read-out in experiment [18]: CYP2C8 (gene 1558)
Description: LTEA_HepaRG_CYP2C8: Life Technologies and Expression Analysis (LTEA) Assay for CYP2C8 using HepaRG (AID 2283483). Summed up: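 CYP2C8 expression measured by TaqMan qRT-PCR and normalized to three housekeeping genes. HepaRG cultures were treated for 48 h with an eight-point half-log series topping at 100 uM, vehicle 0.5% DMSO, duplicates; fitted both directions against DMSO.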

Read-out in experiment [19]: CYP2C9 (gene 1559)
Description: LTEA_HepaRG_CYP2C9: Life Technologies and Expression Analysis (LTEA) Assay for CYP2C9 using HepaRG (AID 2283484). Put shortly:
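CYP2C9 transcript level, quantified by TaqMan qRT-PCR against three housekeeping genes, was fitted bidirectionally relative to 0.5% DMSO. HepaRG cultures were treated 48 h, in duplicate, at eight half-log concentrations topping at 100 uM.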

Read-out in experiment [20]: CYP2E1 (gene 1571)
Description: LTEA_HepaRG_CYP2E1: Life Technologies and Expression Analysis (LTEA) Assay for CYP2E1 using HepaRG (AID 2283485). Summed up: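 CYP2E1 transcript was measured by TaqMan qRT-PCR in human HepaRG cultures after 48 h chemical exposure (top 100 uM, half-log steps, 0.5% DMSO vehicle). Housekeeping-gene normalization; gain or loss fitted relative to DMSO baseline.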

By AC50 is commonly meant the midpoint of the concentration-response curve, whichever way the signal moves.

Each structure is given as a SMILES string. Active and inactive are the calls of the source. Rule for the calls: active = hit-call score of the fitted dose curve at least 0.9, where 1 is the maximum; inactive = score below 0.9.

Cytochrome P450 2C19 (Homo sapiens), sequence (P33261 whole entry, looked up): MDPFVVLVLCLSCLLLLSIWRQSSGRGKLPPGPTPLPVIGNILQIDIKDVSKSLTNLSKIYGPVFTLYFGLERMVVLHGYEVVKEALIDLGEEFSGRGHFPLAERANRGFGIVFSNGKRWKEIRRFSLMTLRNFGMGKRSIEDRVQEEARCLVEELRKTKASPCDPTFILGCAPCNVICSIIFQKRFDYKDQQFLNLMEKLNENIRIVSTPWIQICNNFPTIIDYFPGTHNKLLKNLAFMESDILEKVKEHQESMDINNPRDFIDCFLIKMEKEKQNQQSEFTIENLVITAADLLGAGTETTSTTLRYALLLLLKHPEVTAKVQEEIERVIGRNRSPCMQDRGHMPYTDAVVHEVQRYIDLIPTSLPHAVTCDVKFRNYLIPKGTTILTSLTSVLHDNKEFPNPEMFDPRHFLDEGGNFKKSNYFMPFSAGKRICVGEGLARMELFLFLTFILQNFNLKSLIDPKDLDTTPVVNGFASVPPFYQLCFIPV
Apoptosis regulator Bcl-2 (Homo sapiens), sequence (P10415 whole entry, looked up): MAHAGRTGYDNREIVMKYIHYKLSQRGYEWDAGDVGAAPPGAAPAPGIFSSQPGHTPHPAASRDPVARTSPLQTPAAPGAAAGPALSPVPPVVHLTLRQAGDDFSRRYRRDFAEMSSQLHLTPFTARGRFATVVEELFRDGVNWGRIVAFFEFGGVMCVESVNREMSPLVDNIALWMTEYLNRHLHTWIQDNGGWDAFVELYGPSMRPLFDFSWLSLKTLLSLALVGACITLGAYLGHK
Caspase-3 (Homo sapiens), sequence (P42574 whole entry, looked up): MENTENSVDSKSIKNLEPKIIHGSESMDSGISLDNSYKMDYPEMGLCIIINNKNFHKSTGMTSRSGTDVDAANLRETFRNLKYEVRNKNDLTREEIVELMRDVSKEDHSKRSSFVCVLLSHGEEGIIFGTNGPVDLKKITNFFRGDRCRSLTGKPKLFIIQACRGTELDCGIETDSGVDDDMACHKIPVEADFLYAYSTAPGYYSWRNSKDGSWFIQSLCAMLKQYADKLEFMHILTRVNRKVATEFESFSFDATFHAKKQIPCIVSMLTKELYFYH

`CCC(C)=NO`: the molecule was classed as inactive in experiment [1], in experiment [2], in experiment [3], in experiment [4], in [5] and in [6]. For the same molecule, the outcome in [7], in [8], in experiment [9], in experiment [10], in [11] and in [12] was inactive. For the same molecule, the outcome in experiment [13], in experiment [15], in experiment [16], in experiment [17], in experiment [18] and in experiment [19] was inactive. Also, the call in [20] was inactive. Also, in [14], the AC50 was 49.8 µM (active).

For the origin of these results see PubChem BioAssay (EPA / NIEHS).
